Out of some 39,000 compounds screened, about 3,300 (8.5%) were called active. What follows is part of a selection rich in actives, with near analogues and random picks from the rest.
Test system: HepG2
Assay: cytotoxicity call (relative viability < 0.9)
Conditions: 10 µM

SMILES	cytotoxicity call
NC(=O)C1CCOCC1	inactive
COc1cc(/C=C/C(=O)O[C@H]2CC[C@]34C[C@]35CC[C@]3(C)[C@@H]([C@@H](C)CCC=C(C)C)CC[C@@]3(C)[C@@H]5CC[C@@H]4C2(C)C)ccc1O	inactive
C[C@@H]1CCCCO[C@@H](CN(C)Cc2ccc(Cl)c(Cl)c2)[C@H](C)CN([C@H](C)CO)C(=O)c2cc(NC(=O)NC3CCCCC3)ccc2O1	inactive
C[C@@H]1CN([C@H](C)CO)C(=O)Cc2cc(NC(=O)Cn3cnnn3)ccc2O[C@H]1CN(C)Cc1ccc2c(c1)OCO2	inactive
C[C@H]1CN([C@@H](C)CO)C(=O)c2cc(NC(=O)Cc3ccccc3)ccc2O[C@H]1CN(C)S(=O)(=O)c1cn(C)cn1	inactive
N#CCC(=O)Nc1ccncc1	inactive
C[C@@H]1CN([C@H](C)CO)S(=O)(=O)c2ccc(C3=CCCCC3)cc2O[C@H]1CN(C)Cc1cncnc1	inactive
C[C@@H]1CN([C@@H](C)CO)C(=O)c2cc(NC(=O)Cn3cnnn3)ccc2O[C@H]1CN(C)Cc1ccc2c(c1)OCO2	inactive
COc1ccc(CN(C)C[C@H]2Oc3c(NC(=O)c4cc(C)nn4C)cccc3C(=O)N([C@@H](C)CO)C[C@@H]2C)cc1	inactive
CNC[C@@H](O)c1ccc(O)c(O)c1	inactive
CC(C)CC#Cc1ccc2c(c1)O[C@H](CN(C)Cc1cncnc1)[C@H](C)CN([C@@H](C)CO)S2(=O)=O	inactive
C[C@@H]1CN([C@H](C)CO)C(=O)CCCn2cc(nn2)CO[C@H]1CN(C)S(=O)(=O)c1ccc2c(c1)OCCCO2	inactive
C[C@H](CO)N1C[C@H](C)[C@H](CN(C)S(=O)(=O)c2cccs2)OCCCC[C@H](C)Oc2ccc(NC(=O)CCC(F)(F)F)cc2C1=O	inactive
Cc1ccc(=O)n(CC(=O)O)n1	inactive
CN1Cc2c(Cl)cc(Cl)cc2[C@H](c2cccc(S(=O)(=O)NCCOCCOCCNC(=O)NCCCCNC(=O)NCCOCCOCCNS(=O)(=O)c3cccc([C@@H]4CN(C)Cc5c(Cl)cc(Cl)cc54)c3)c2)C1	inactive
C[C@@H]1CCCCO[C@H](CN(C)CC2CC2)[C@@H](C)CN([C@H](C)CO)C(=O)c2cc(NC(=O)Nc3cccc4ccccc34)ccc2O1	inactive
C[C@H]1CN([C@@H](C)CO)C(=O)Cc2cc(NC(=O)Nc3ccc(C(F)(F)F)cc3)ccc2O[C@@H]1CN(C)Cc1ccc(C(=O)Nc2ccccc2N)cc1	inactive
C[C@H]1CN([C@@H](C)CO)C(=O)c2cccc(NC(=O)c3ccc(-c4nccs4)cc3)c2O[C@H]1CN(C)C(=O)NC1CCCCC1	inactive
C[C@H](CO)N1C[C@H](C)[C@@H](CN(C)Cc2ccc(C(F)(F)F)cc2)OCCCC[C@H](C)Oc2ccc(NS(=O)(=O)c3ccc(Cl)cc3)cc2C1=O	inactive
C[C@H](CO)N1C[C@H](C)[C@H](CN(C)Cc2ccncc2)Oc2ccc(NC(=O)c3ccncc3)cc2C1=O	inactive
Cc1noc(C)c1S(=O)(=O)Nc1cccc2c1O[C@H](CN(C)C(=O)Nc1ccccc1)[C@H](C)CN([C@H](C)CO)C2=O	inactive
COc1ccc(CN(C)C[C@@H]2OCCCC[C@@H](C)Oc3ccc(NC(=O)Nc4cccc5ccccc45)cc3C(=O)N([C@H](C)CO)C[C@@H]2C)cc1	inactive

SMILES	cytotoxicity call
CN(C)C(=O)COC[C@]12COC[C@H]1CN(S(C)(=O)=O)C2	inactive
COc1ccc2c3c([nH]c2c1)[C@H](CO)N(C[C@]13CCN(CC1)CC1CCCC1)C(=O)Nc1cccc(c1)F	active
C[C@H](CO)N1C[C@H](C)[C@@H](CN(C)C(=O)Nc2cccc3ccccc23)OCCCC[C@H](C)Oc2ccc(NC(=O)c3ccncc3)cc2C1=O	inactive
CC(=O)NCc1c(I)c(NC(C)=O)c(I)c(C(=O)O)c1I	inactive
COc1ccc(-c2cn3cc(C(=O)NCC(N)=O)nc3c(=O)n2CC2CC2)c(F)c1	inactive
C[C@H](CO)N1C[C@H](C)[C@H](CN(C)Cc2ccc(Cl)c(Cl)c2)Oc2ccc(NC(=O)Nc3ccccc3)cc2CC1=O	active
CN1CCN(C(=O)C[C@@H]2C=C[C@H](NC(=O)Cc3ccccn3)[C@@H](CO)O2)CC1	inactive
C[C@@H]1CN([C@H](C)CO)C(=O)Cc2cc(NC(=O)CCC(F)(F)F)ccc2O[C@@H]1CN(C)Cc1ccc(-c2ccccc2)cc1	active
CC(=O)N1Cc2cc(C(=O)NCC(F)(F)F)nc(-c3cccc(-c4cc5ccccc5o4)c3)c2[C@H]1CCO	inactive
CON=C(C(=O)N[C@@H]1C(=O)N2C(C(=O)O)=C(CSc3nc(=O)c(O)nn3C)CS[C@H]12)c1csc(N)n1	inactive
CC1CCN(S(=O)(=O)c2c[nH]cn2)CC1	inactive
COc1ccccc1C#Cc1cnc2c(c1)C(=O)N([C@H](C)CO)C[C@@H](C)[C@@H](CN(C)S(=O)(=O)c1cn(C)cn1)O2	inactive
O=c1[nH]nc(Br)c(=O)[nH]1	inactive
C[C@@H]1CN([C@H](C)CO)C(=O)c2cccc(NS(=O)(=O)c3cn(C)cn3)c2O[C@@H]1CN(C)S(=O)(=O)c1ccc(F)cc1	inactive
COc1ccc(NC(=O)Nc2ccc3c(c2)C(=O)N([C@H](C)CO)C[C@@H](C)[C@H](CN(C)C(=O)NC2CCCCC2)OCCCC[C@@H](C)O3)cc1	inactive
COCC#Cc1ccc2c(c1)O[C@@H](CN(C)C(=O)C1CCCCC1)[C@@H](C)CN([C@H](C)CO)S2(=O)=O	inactive
C[C@H]1CN([C@@H](C)CO)C(=O)c2c(c3ccccc3n2C)-c2ccccc2CO[C@@H]1CN(C)Cc1ccc(O)cc1	inactive
Cc1cc(=O)oc2cc(O)ccc12	inactive
Cc1noc(C)c1NC(=O)Nc1ccc2c(c1)CC(=O)N([C@@H](C)CO)C[C@@H](C)[C@H](CN(C)C(=O)NC(C)C)O2	inactive
CC(=O)O[C@H]1C[C@](C)(O)C2=C[C@@H](O)[C@@](C)(O)[C@@H]2[C@H]2OC(=O)[C@@H](C)[C@@H]21	inactive
O=C1COC[C@@H](c2ccccc2)N1	inactive
CC(C)CCN1CCn2c(CO)nnc2C1	inactive

SMILES	cytotoxicity call
C[C@@H]1CN([C@@H](C)CO)C(=O)c2cccc(NS(=O)(=O)c3ccc(F)cc3)c2O[C@@H]1CN(C)C(=O)Nc1ccc(C(F)(F)F)cc1	active
CN(CCOc1ccc(CC2SC(=O)NC2=O)cc1)c1ccccn1.O=C(O)C=CC(=O)O (stereo unspecified)	active
CCCC[C@@H](C#N)c1ccccn1	inactive
COc1ccc([Si](C)(C)[C@H]2[C@H](CC(=O)N3CCC[C@H]3CO)O[C@@]3(C(=O)N(Cc4cccc(N5C(=O)COc6ccccc65)c4)c4ccccc43)[C@@H]2C)cc1	inactive
CCC(C)n1ncn(-c2ccc(N3CCN(c4ccc(OCC5COC(Cn6cncn6)(c6ccc(Cl)cc6Cl)O5)cc4)CC3)cc2)c1=O.Cl.Cl (stereo unspecified)	active
CC(=O)c1ccc(S(=O)(=O)N2[C@@H]3CC[C@@H](C3)[C@H]2c2nc3cccc(OCc4ccc(F)cc4)c3[nH]2)cc1	inactive
COCCOC(=O)N1C(=O)[C@@]2(c3cc(C#CCNC(N)=O)ccc31)[C@H](C(=O)N1CCc3cc(OC)c(OC)cc3C1)[C@H]1C(=O)O[C@H](c3ccccc3)[C@H](c3ccccc3)N1[C@@H]2c1ccccc1OCCO	inactive
C[C@@H]1CCCCO[C@@H](CN(C)C(=O)Nc2cccc3ccccc23)[C@H](C)CN([C@@H](C)CO)C(=O)c2cc(NS(=O)(=O)c3cccs3)ccc2O1	inactive
C[C@@H]1CCCCO[C@H](CN(C)C(=O)Nc2ccc(C(F)(F)F)cc2)[C@@H](C)CN([C@H](C)CO)C(=O)c2cc(NS(=O)(=O)c3ccc(Cl)cc3)ccc2O1	inactive
Cc1ccc(S(=O)(=O)N(C)C[C@@H]2Oc3cc(Br)ccc3S(=O)(=O)N([C@@H](C)CO)C[C@H]2C)cc1	inactive
C[C@@H]1CCCCO[C@H](CN(C)Cc2ccc(C(F)(F)F)cc2)[C@@H](C)CN([C@H](C)CO)C(=O)c2cc(NC(=O)NC3CCCCC3)ccc2O1	active
Cc1ccc(S(=O)(=O)Nc2ccc3c(c2)CC(=O)N([C@@H](C)CO)C[C@@H](C)[C@H](CN(C)Cc2ccc(Cl)c(Cl)c2)O3)cc1	inactive
Nc1cnn([C@H]2O[C@@H](COC(=O)c3ccccc3)[C@@H](O)[C@@H]2O)c(=O)n1	inactive
C[C@H]1CCCCO[C@H](CN(C)C(=O)Nc2cccc3ccccc23)[C@@H](C)CN([C@@H](C)CO)C(=O)c2cc(NC(=O)c3ccncc3)ccc2O1	inactive
COc1ccc(CN(C)C[C@H]2OCCCC[C@@H](C)Oc3ccc(NS(=O)(=O)c4ccc(Cl)cc4)cc3C(=O)N([C@H](C)CO)C[C@@H]2C)cc1	inactive
CN1CCC[C@@H](CC2c3ccccc3Sc3ccccc32)C1	active
Cc1noc(C)c1NC(=O)Nc1ccc2c(c1)CC(=O)N([C@@H](C)CO)C[C@H](C)[C@H](CN(C)Cc1ccc(-c3ccccc3)cc1)O2	inactive
COc1ccc(S(=O)(=O)N(C)C[C@@H]2OCCCC[C@H](C)Oc3ccc(NC(=O)Nc4ccc(C(F)(F)F)cc4)cc3C(=O)N([C@@H](C)CO)C[C@@H]2C)cc1	active
C[C@@H]1CN([C@@H](C)CO)C(=O)c2cc(NC(=O)c3ccncc3)ccc2O[C@@H]1CN(C)Cc1ccncc1	inactive
C[C@H]1CN([C@@H](C)CO)C(=O)c2cccc(NC(=O)Nc3ccc(C(F)(F)F)cc3)c2O[C@H]1CN(C)S(=O)(=O)c1ccc(Cl)cc1	active
COc1ccc(S(=O)(=O)Nc2ccc3c(c2)C(=O)N([C@@H](C)CO)C[C@@H](C)[C@@H](CN(C)CC2CCCCC2)OCCCC[C@H](C)O3)cc1	active
